For 38 compounds, outcome, activation and Potency results are on record in PubChem BioAssay (Tox21).

Records with an inconclusive call do not appear. Entries that show only a call come without a potency. Active and inactive are the calls of the source. Unless noted, calls come from the whole dose curve.

Thyrotropin-releasing hormone receptor (Homo sapiens), sequence (P34981 whole entry, looked up): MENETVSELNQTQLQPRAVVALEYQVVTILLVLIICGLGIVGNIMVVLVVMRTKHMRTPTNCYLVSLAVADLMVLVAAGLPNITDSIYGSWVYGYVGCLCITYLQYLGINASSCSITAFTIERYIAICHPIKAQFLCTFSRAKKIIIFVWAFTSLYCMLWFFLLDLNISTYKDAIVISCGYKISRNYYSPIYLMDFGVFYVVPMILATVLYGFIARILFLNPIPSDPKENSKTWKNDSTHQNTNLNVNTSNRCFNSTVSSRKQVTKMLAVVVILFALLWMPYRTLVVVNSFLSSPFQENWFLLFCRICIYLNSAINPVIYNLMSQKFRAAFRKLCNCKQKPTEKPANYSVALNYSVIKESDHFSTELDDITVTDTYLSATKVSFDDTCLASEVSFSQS

Test system in the first assay: not listed separately
In words: qHTS assay to identify small molecule agonists of the TGF-beta/Smad signaling pathway (AID 1346859; active = well fitted activation curve with a large enough effect in the signal ratio in the repeat runs, not every such curve was filed as active; the % refers to the signal ratio). Conditions: SBE-bla HEK293T, TGF-beta/Smad beta-lactamase reporter, 5 h; series mostly up to 76.8 µM. In outline:
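Smad-responsive beta-lactamase reporter cells (HEK 293T) received compounds from DMSO stocks after overnight attachment, were incubated 5 hr, then treated 2 hr with FRET substrate before dual-emission fluorescence measurement (405 nm excitation).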
With `Cc1nc2ccc(Cl)cc2[nH]1`, the outcome was inactive.
Still for that read-out and setting: under `CCOC(=O)c1ccc(N(C)C)cc1` stands “inactive”; under `C[Si](C)(C)O[Si](O)(O)O`, “inactive”; under `CCC(C)SSC(C)CC` (stereo unspecified), “inactive”.
The same measure, in the same setting: under `CC(C)(C)OC=O` stands “inactive”; under `CCNC(=O)C(C)OC(=O)Nc1ccccc1` (stereo unspecified), “inactive”.
Still for that read-out and setting: as for `C=CCN(CC=C)CC=C`, the entry is “inactive”; as for `COc1cc2nc(N3CCN(C(=O)C4CCCO4)CC3)nc(N)c2cc1OC` (stereo unspecified), “inactive”.
Regarding `Cc1cc(=O)oc2cc(O[C@@H]3SC[C@@H](O)[C@H](O)[C@H]3O)ccc12`, the call was inactive.
The same measure, in the same setting: as for `COc1ccccc1N1CCN(CC(O)COc2cc(OC)c(OC)c(OC)c2)CC1` (stereo unspecified), the entry is “inactive”; as for `COC(=O)N/N=C/c1c[n+]([O-])c2ccccc2[n+]1[O-]`, “inactive”.
The same measure, in the same setting: as for `COC(=O)c1cc(Cl)c(NC(C)=O)cc1OC`, the entry is “inactive”; as for `CC(=O)Nc1ccc(OCCOCCOc2ccc(NC(C)=O)cc2)cc1`, “inactive”; as for `CC(O)CCCCn1c(=O)c2c(ncn2C)n(C)c1=O` (stereo unspecified), “inactive”.
Same read-out and setting: as for `O=Cc1ccc(C(=O)O)cc1`, the entry is “inactive”; as for `O=S(=O)(O)c1cc(I)c(O)c2ncccc12`, “inactive”.
On to `CC(C)(C)c1ccc(C(=O)CCCCl)cc1`, for which the outcome was inactive.
The same measure, in the same setting: under `CC(C)(C)C(=O)CC(=O)C(C)(C)C` stands “inactive”; under `C=CC(=O)CC`, “inactive”; under `CCCCC(O)/C=C(C)/C=C/C=C/C(=O)N1CCCC1=O` (stereo unspecified), “inactive”.
On the same count and under the same terms, as for `CCN1CCN(C(=O)N[C@@H](C(=O)N[C@@H]2C(=O)N3[C@@H]2SC(C)(C)[C@H]3C(=O)O)c2ccccc2)C(=O)C1=O`, the entry is “inactive”; as for `COc1ccc2cc(CCC(C)=O)ccc2c1`, “inactive”; as for `c1coc(Cn2cccc2)c1`, “inactive”.
Same read-out and setting: as for `CCC(C)c1nccnc1OC` (stereo unspecified), the entry is “inactive”; as for `C=C(C)C(=O)OCCOC1CC2CC1C1C=CCC21` (stereo unspecified), “inactive”; as for `Cc1ccc(OC(=O)CC(C)C)cc1`, “inactive”.
With `COC(=O)c1c(C)cc(O)c(C)c1O`, the compound was called inactive.
Same read-out and setting: as for `O=CN1CCCCC1`, the entry is “inactive”.
The same measure, in the same setting: under `NS(=O)(=O)c1cc2c(cc1C(F)(F)F)NCNS2(=O)=O` stands “inactive”; under `CC(=O)c1ccc(O)c(C(N)=O)c1`, “inactive”.
For `c1cc2ccc3ccc4ccc5cccc6c(c1)c2c3c4c56`, the activation was 25.1% [at 2.72 µM] (inactive).
`O=C(O)/C=C(\CC(=O)O)C(=O)O`: the outcome was inactive.
Same read-out and setting: as for `Cc1cc(C)c(C)c(C)c1`, the entry is “inactive”; as for `O=C1CC2(CCCC2)CC(=O)N1CCNCC1COc2ccccc2O1` (stereo unspecified), “inactive”.
The same measure, in the same setting: under `CC[C@@]1(c2ccccc2)NC(=O)N(C)C1=O` stands “inactive”.
On to `C[C@@H]1CCC[C@H](C)N1CCCC(O)(c1ccccc1)c1ccccn1` (stereo partly specified), for which the outcome was inactive.
On to `CN(C)CCC[C@@]1(c2ccc(F)cc2)OCc2cc(C#N)ccc21`, for which the call was inactive.
Regarding `CCOC(=O)[C@H](CCc1ccccc1)N[C@H]1CS[C@H](c2cccs2)CN(CC(=O)O)C1=O`, the call was inactive.

In a further assay the target is Thyrotropin-releasing hormone receptor (Homo sapiens) (UniProt P34981). In words: qHTS assay to identify small molecule antagonists of the thyrotropin-releasing hormone receptor (TRHR) signaling pathway (AID 1346877; active = well fitted inhibition curve with a large enough effect in the repeat runs, not every such curve was filed as active). Conditions: TRHR-HEK293, TRH-induced calcium fluorescence, antagonist mode; series mostly up to 51.3 µM. The procedure, abridged:
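HEK293/TRHR cells, 18 h, 37 °C; Ca2+ dye 2 h; cpd 5 min RT; TRH 1 nM final; fluorescence read 3 min, 1 s intervals; 15 concs, triplicate.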
On the technique in general: In qHTS, concentration-response curves come from the screen itself.
For `Cc1nc2ccc(Cl)cc2[nH]1`, the result was inactive.
Same read-out and setting: under `C[Si](C)(C)O[Si](O)(O)O` stands “inactive”.
Still for that read-out and setting: as for `CCC(C)SSC(C)CC` (stereo unspecified), the entry is “inactive”; as for `CCNC(=O)C(C)OC(=O)Nc1ccccc1` (stereo unspecified), “inactive”; as for `C=CCN(CC=C)CC=C`, “inactive”.
For `COc1cc2nc(N3CCN(C(=O)C4CCCO4)CC3)nc(N)c2cc1OC` (stereo unspecified), the result was inactive.
The same measure, in the same setting: as for `COc1ccccc1N1CCN(CC(O)COc2cc(OC)c(OC)c(OC)c2)CC1` (stereo unspecified), the entry is “inactive”; as for `COC(=O)N/N=C/c1c[n+]([O-])c2ccccc2[n+]1[O-]`, “inactive”; as for `O=Cc1ccc(C(=O)O)cc1`, “inactive”.
The same measure, in the same setting: as for `CC(C)(C)c1ccc(C(=O)CCCCl)cc1`, the entry is “inactive”.
The same measure, in the same setting: as for `CC(C)(C)C(=O)CC(=O)C(C)(C)C`, the entry is “inactive”.
In the case of `CCCCC(O)/C=C(C)/C=C/C=C/C(=O)N1CCCC1=O` (stereo unspecified), the outcome was inactive.
Still for that read-out and setting: under `CCN1CCN(C(=O)N[C@@H](C(=O)N[C@@H]2C(=O)N3[C@@H]2SC(C)(C)[C@H]3C(=O)O)c2ccccc2)C(=O)C1=O` stands “inactive”; under `c1coc(Cn2cccc2)c1`, “inactive”; under `CCC(C)c1nccnc1OC` (stereo unspecified), “inactive”.
On the same count and under the same terms, as for `C=C(C)C(=O)OCCOC1CC2CC1C1C=CCC21` (stereo unspecified), the entry is “inactive”; as for `Cc1ccc(OC(=O)CC(C)C)cc1`, “inactive”; as for `COC(=O)c1c(C)cc(O)c(C)c1O`, “inactive”.
Same read-out and setting: as for `CC(=O)c1ccc(O)c(C(N)=O)c1`, the entry is “inactive”; as for `O=C(O)/C=C(\CC(=O)O)C(=O)O`, “inactive”.
As for `O=C1CC2(CCCC2)CC(=O)N1CCNCC1COc2ccccc2O1` (stereo unspecified), the result was inactive.
Take `CC[C@@]1(c2ccccc2)NC(=O)N(C)C1=O`: the outcome was inactive.
Still for that read-out and setting: under `C[C@@H]1CCC[C@H](C)N1CCCC(O)(c1ccccc1)c1ccccn1` (stereo partly specified) stands “inactive”; under `CN(C)CCC[C@@]1(c2ccc(F)cc2)OCc2cc(C#N)ccc21`, “inactive”.

Another assay shares this target. In words: qHTS assay to identify small molecule agonists of the thyrotropin-releasing hormone receptor (TRHR) signaling pathway (AID 1346891).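 Note: HEK293 cells expressing TRHR with calcium dye readout.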 The conditions noted are these: TRHR-HEK293 calcium fluorescence, agonist mode; series mostly up to 57.6 µM. In outline: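 Agonist-mode calcium mobilisation screen: TRHR-transfected HEK293 cells cultured overnight (18 h), dye-loaded for 2 h at 37 °C, exposed to compounds, and monitored by fluorescence for 3 min.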
Regarding `Cc1nc2ccc(Cl)cc2[nH]1`, the Potency result is “inactive”.
In the case of `C[Si](C)(C)O[Si](O)(O)O`, the Potency entry was “inactive”.
Same read-out and setting: as for `CCC(C)SSC(C)CC` (stereo unspecified), the entry is “inactive”.
`CCNC(=O)C(C)OC(=O)Nc1ccccc1` (stereo unspecified): the Potency result is “inactive”.
The same measure, in the same setting: under `C=CCN(CC=C)CC=C` stands “inactive”.
Take `COc1cc2nc(N3CCN(C(=O)C4CCCO4)CC3)nc(N)c2cc1OC` (stereo unspecified): the Potency result is “inactive”.
On the same count and under the same terms, under `COc1ccccc1N1CCN(CC(O)COc2cc(OC)c(OC)c(OC)c2)CC1` (stereo unspecified) stands “inactive”; under `O=Cc1ccc(C(=O)O)cc1`, “inactive”.
On the same count and under the same terms, as for `CC(C)(C)c1ccc(C(=O)CCCCl)cc1`, the entry is “inactive”; as for `CC(C)(C)C(=O)CC(=O)C(C)(C)C`, “inactive”; as for `CCCCC(O)/C=C(C)/C=C/C=C/C(=O)N1CCCC1=O` (stereo unspecified), “inactive”.
On the same count and under the same terms, under `CCN1CCN(C(=O)N[C@@H](C(=O)N[C@@H]2C(=O)N3[C@@H]2SC(C)(C)[C@H]3C(=O)O)c2ccccc2)C(=O)C1=O` stands “inactive”; under `c1coc(Cn2cccc2)c1`, “inactive”; under `CCC(C)c1nccnc1OC` (stereo unspecified), “inactive”.
Take `C=C(C)C(=O)OCCOC1CC2CC1C1C=CCC21` (stereo unspecified): the Potency result is “inactive”.
The same measure, in the same setting: as for `Cc1ccc(OC(=O)CC(C)C)cc1`, the entry is “inactive”.
With `COC(=O)c1c(C)cc(O)c(C)c1O`, the Potency entry was “inactive”.
As for `NS(=O)(=O)c1cc2c(cc1C(F)(F)F)NCNS2(=O)=O`, the Potency entry was “inactive”.
Take `CC(=O)c1ccc(O)c(C(N)=O)c1`: the Potency entry is “inactive”.
The same measure, in the same setting: under `O=C(O)/C=C(\CC(=O)O)C(=O)O` stands “inactive”.
Same read-out and setting: under `O=C1CC2(CCCC2)CC(=O)N1CCNCC1COc2ccccc2O1` (stereo unspecified) stands “inactive”; under `CC[C@@]1(c2ccccc2)NC(=O)N(C)C1=O`, “inactive”; under `C[C@@H]1CCC[C@H](C)N1CCCC(O)(c1ccccc1)c1ccccn1` (stereo partly specified), “inactive”.
Still for that read-out and setting: under `CN(C)CCC[C@@]1(c2ccc(F)cc2)OCc2cc(C#N)ccc21` stands “inactive”.
